PNC inhibitor = High Content Assay for Compounds that inhibit the Assembly of the Perinucleolar Compartment. PC3M PTB-GFP, PNC prevalence imaging, 16 h; hits give low values. activity change (PNC), negative = inhibition, % at 10 µM. actives 3.1% (n = 140,000);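 active means readout at or below -70, meaning at least 70% loss of cells showing the perinucleolar compartment, a nuclear body marking cancer cells; inconclusive means readout between -30 and a set limit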
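PC3M cells stably expressing PTB-GFP, 750–1000 cells/well, treated 16 h at 37 °C with compound (23 nl of library stock), in duplicate. After paraformaldehyde fixation and Hoechst stain, imaged at 20x; PNC prevalence scored by image analysis.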
IMPase inh = qHTS Assay for Identifying the Cell-Membrane Permeable IMPase Inhibitors; inhibition (IP1 accumulation), % at 46.1 µM; CHO-M1 cells, IP1 accumulation, HTRF TR-FRET ratio; 120,000 tested, under 10 active; Inositol monophosphatase 1 (Rattus norvegicus), P97697; AID 901, 2007; active means well fitted curve in the direction sought with a large enough effect in the signal ratio, not every such curve was filed as active; inconclusive means small, poorly fitted or top-dose-only effect, or a change in a side signal; inactive means no such curve, though single readings can be large or run the other way; the % refers to the signal ratio;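 further: cells stimulated with carbachol in lithium chloride buffer; higher means more IMPase inhibition seen as more IP1 and lower FRET ratio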
Target sequence (P97697 whole entry, looked up): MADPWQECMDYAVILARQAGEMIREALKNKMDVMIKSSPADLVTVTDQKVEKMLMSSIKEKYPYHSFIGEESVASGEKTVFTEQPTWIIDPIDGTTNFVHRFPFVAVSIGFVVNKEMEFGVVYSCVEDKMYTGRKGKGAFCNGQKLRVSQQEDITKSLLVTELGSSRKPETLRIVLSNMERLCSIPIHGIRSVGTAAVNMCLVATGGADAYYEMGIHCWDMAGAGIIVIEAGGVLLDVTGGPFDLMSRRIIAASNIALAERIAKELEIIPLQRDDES
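The IP-One HTRF competitive assay in carbachol-stimulated CHO-M1 cells quantifies cellular IP1. Compounds spanned up to 46 uM final, and activity is expressed as AC50 from concentration-response fits of the ratio and donor data.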
LMNA splice mod = qHTS Assay for Modulators of Lamin A Splicing; HeLa LMNA splicing GFP/RFP minigene ratio, 48 h; actives 0.01% (n = 200,000); Potency, µM (titrated, usually from 46.1 µM), usual class: inhibitors; active means well fitted inhibition curve with a large enough effect in the signal ratio, with a control signal flat, not every such curve was filed as active; inconclusive means small, poorly fitted or top-dose-only effect, or effect the other way, or a change in a side signal; the % refers to the signal ratio
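Read-out is the ratio of GFP to DsRed2 object intensity, acquired by 488 nm laser-scanning cytometry on HeLa lamin A-EGFP minigene reporter cells. Compound incubation 48 hrs at 37 °C in Opti-MEM with 2% FBS; DMSO 0.5% final.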
Numbers stand for hits; n = inactive; u = inconclusive; x = no result given. The sample as a whole holds a higher share of hits than the screen did.

SMILES	PNC inhibitor	IMPase inh	LMNA splice mod
Cn1nnnc1SCCCNCc1cccc(OCc2ccc(F)cc2)c1	x	x	n
O=C(Nc1ccccc1OC(=O)c1ccc(Cl)cc1)c1ccc(Cl)cc1	-94	n	u
c1ccc(-c2ccccc2-c2nc(-c3cccnc3)no2)cc1	-101	n	n
CCOC(=O)c1nnn(-c2nonc2NC(C)=O)c1C	u	n	n
CCn1ncc(CNC(=O)c2cccc([N+](=O)[O-])c2)c1C	-92	n	n
CC(C)C(=O)NC(=S)Nc1sc2c(c1C(N)=O)CCCC2	-109	x	n
O=C(c1ccc(S(=O)(=O)c2ccccc2Cl)c([N+](=O)[O-])c1)N1CCCCCC1	-105	n	u
COCCNC(=O)CSCc1nc(-c2ccc(SC)cc2)oc1C	-89	n	n
COc1ccc(S(=O)(=O)N(C)c2ccc(OCC(=O)Nc3cc(C)on3)cc2)cc1	-97	n	u
CNS(=O)(=O)c1cccc(C(=O)OCC(=O)N(CCC#N)c2ccccc2)c1	x	x	n
Cc1nc2ccccc2c(=O)n1NC(=O)c1ccco1	n	n	n
COc1ccc2c(C=O)cn(C)c2c1	x	x	n
CCOC(=O)c1sc(NC(=O)C(C)Oc2ccc(OC)cc2)c(C(=O)OCC)c1C (stereo not given)	x	n	x
O=C(CN(c1ccccc1)S(=O)(=O)c1ccccc1)N1CCN(Cc2ccc3c(c2)OCO3)CC1	-88	n	n
Cc1sc2ncn(CC(=O)Nc3c(F)cccc3F)c(=O)c2c1S(=O)(=O)N1CCC(C)CC1	x	x	n
CCc1cccc(CC)c1NC(=O)C1CN(S(=O)(=O)c2ccccc2)CCN1S(=O)(=O)c1ccccc1 (stereo not given)	-111	n	n
O=C1OCCC1Sc1nnc(-c2ccco2)o1 (stereo not given)	-100	n	n
CN1CCN(C(=O)c2sc(=S)n(-c3ccccc3)c2N)CC1	-96.8	n	n
O=C(CNS(=O)(=O)c1ccccc1Br)OCC(=O)N1CCc2ccccc21	n	n	n
Cc1ccc(-c2nc(NC(=O)CSc3ncnc4sc5c(c34)CCC(C)C5)ns2)cc1 (stereo not given)	x	n	x
COc1ccc(OC)c(-c2c3cc(O)c(=O)cc-3oc3cc(O)c(O)cc23)c1	n	x	u
CN(C)c1ccc(-c2nc(N(C)C)c3ccccc3n2)cc1	x	x	13µM
Cc1cccc(N2C(=O)c3cccc4c(N5CCCCC5)c([N+](=O)[O-])cc(c34)C2=O)c1C	u	x	n
CCCN1CC=C2C(C#N)=C(N)C(C#N)(C#N)C(c3cccc(OC)c3OC)C2C1 (stereo not given)	-95	n	n
CC(C)c1ccccc1NC(=O)CN1C(=O)c2cccc3cccc1c23	x	n	x
SMILES	PNC inhibitor	IMPase inh	LMNA splice mod
CCN1C(=O)/C(=C\N2CCCCCC2)SC1=S	n	n	n
c1cncc(-c2noc(-c3cccc4ccccc34)n2)c1	n	n	n
Cc1ccc(C(=O)Nc2cc(Cl)ccc2OC(=O)c2ccc(C)cc2)cc1	n	n	n
CCc1nc(SCC(=O)N2c3ccccc3CC2C)c2c(C)c(C)sc2n1 (stereo not given)	u	n	u
CCOC(=O)N1CCN(C(=O)c2ccc(-n3c(=S)[nH]c4ccccc4c3=O)cc2)CC1	n	n	n
CCOc1ccc(NC(=O)N2CCN(C(=O)c3nsc4ccccc34)CC2)cc1	x	x	n
COc1cccc(Oc2nc(C)nc3c2oc2ccccc23)c1	x	x	n
CCN(CC)S(=O)(=O)c1ccc(OC)c(NC(=O)c2cn(CC)c3nc(C)ccc3c2=O)c1	x	x	n
O=C(NNC(=O)C1CC1c1ccccc1)Nc1ccccc1 (stereo not given)	n	x	n
CCCN1C(=O)c2ccc(C(=O)Nc3nccs3)cc2C1=O	-85	n	n
COc1cccc(-c2nc(S(=O)(=O)c3ccccc3)c(N3CCCCC3)o2)c1	x	n	x
CC1CCCCN1C(=O)CSc1nnc(Cc2ccccc2)n1C (stereo not given)	-100	n	n
COc1ccc(C)cc1NC(=O)Nc1ccccc1OCc1cc(=O)n2ccccc2n1	x	x	n
COc1ccc(CCNC(=O)c2c(C)oc3ncn(CC(C)C)c(=O)c23)c(OC)c1	x	x	n
Cc1ccc2[nH]c(=O)c(CN(CCCO)S(=O)(=O)c3c(C)ccc4nsnc34)cc2c1	-80	n	n
CCCC(=O)NC(=S)Nc1sc2c(c1C(N)=O)CCC2	n	x	n
COc1ccc(-c2coc3cc(O)ccc3c2=O)c(OC)c1O	x	x	n
CC(=O)c1ccc(NC(=O)C(C)OC(=O)c2ccc(NS(=O)(=O)c3ccc(F)c(F)c3)cc2)cc1 (stereo not given)	-100	x	u
c1ccc2nc3c(nc2c1)sc1nc2ccccc2n13	n	n	n
CCOc1ccc(OC(=O)c2cccnc2)cc1	u	n	u
CN1C=CC=C/C1=C1\SC(=S)N(N)C1=O	x	x	n
O=C(Nc1ccc2c(c1)OCO2)N1CCOCC1	n	u	n
CCOC(=O)c1cn(Cc2c(C)c(C)c(C)c(C)c2C)nn1	n	x	u
CCOc1ccc(NC(=O)C(C)Oc2ccccc2C(=O)Nc2cccc(Cl)c2Cl)cc1 (stereo not given)	-110	n	u
CCOc1cc(C2C(C(=O)OC)=C(C)N=C3SC(C)C(=O)N32)ccc1OC(C)=O (stereo not given)	n	n	n
SMILES	PNC inhibitor	IMPase inh	LMNA splice mod
Cc1cc2cc(CN(CCCO)S(=O)(=O)c3cccc4nsnc34)c(=O)[nH]c2cc1C	n	n	n
CC(C)c1nc2oc3c(NCC4CCCO4)ncnc3c2c2c1CCC2 (stereo not given)	-98	n	u
COc1ccc(CC(=O)NCc2nnc(SCc3ccc(C)cc3)n2C)cc1	-92	x	n
COCCn1c(Cc2ccccc2)nnc1SCC(=O)N1CCCCC1C (stereo not given)	n	n	n
CCC1CSC(Nc2ccc(C(=O)/C=C/c3ccc(Br)cc3)cc2)=N1 (stereo not given)	-103	x	u
CN(Cc1ccco1)c1ccnc(-c2cccc(C#N)c2)n1	x	x	n
Cc1cc(C)n(-c2nc3sc4c(c3c3nnc(SCC(N)=O)n23)CC(C)(C)OC4)n1	-100	n	n
CCCCCCC1CC(CC(=O)Nc2ccc([N+](=O)[O-])cc2)C(=O)O1 (stereo not given)	-104	n	u
CCc1ccc(NC(=O)CN(c2cccc(C)c2)S(C)(=O)=O)cc1	n	n	n
COC(=O)c1ccc(C2c3c(oc4ccccc4c3=O)C(=O)N2c2nc(C)c(C(=O)OC)s2)cc1 (stereo not given)	x	n	x
O=C(COC(=O)/C=C/c1cccs1)NC(c1ccccc1)c1ccccc1	-119.3	n	n
CCOC(=O)c1oc2ccc(Cl)cc2c1NC(C)=O	x	x	n
O=C(O)CC(NS(=O)(=O)c1ccc(Br)s1)c1ccccc1 (stereo not given)	x	x	n
O=C(Cc1cccs1)NC1CC(=O)N(c2ccc(Cl)cc2)C1 (stereo not given)	x	x	n
COC(=O)c1sc2cccc(F)c2c1S(=O)(=O)N1CCN(c2cccc(C)c2)C(C)C1 (stereo not given)	x	x	n
COCCCNC(=S)NNC(=O)c1ccc(S(=O)(=O)N2CCC(C)CC2)cc1	x	x	n

From PubChem
